CaV13 FRET inh: Disruptors of the CACNA1D IQ motif to Ca2+-dependent inactivation inhibitor domain association, primary screening, Förster resonance energy transfer in intact living …. actives 0.098% (n = 340,000). inhibition, % at 12.3 µM. HEK cells, CFP/YFP FRET ICDI-IQ, plate reader, 10 min; percent FRET-ratio fall versus neutral wells;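 active = mean replicate inhibition of at least 30% and at least 1% of replicates passing that level; inconclusive = only one of the two criteria is met; inactive = neither criterion is met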;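 also: 0% = median of the neutral control wells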
DENV2 CPE rescue: protects cells from dengue virus 2 cytopathic effect | DENV2-infected cells, cytopathic effect rescue, plate reader | actives 1.7% (n = 350,000) | CPE inhibition, % at 9.99 µM | AID 651640; in the data active = CPE inhibition above about 20%, passing the limit was not always enough; inconclusive = no clear call, values can overlap the other calls; tested in BHK-21 cells;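 also: 0% = median of neutral control wells and 100% = median of positive control wells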
PGC1a acetyl inh: lowers PGC1a acetylation signal in U2OS cells | AlphaScreen anti-acetyl-lysine; with virally co-expressed GCN5 acetyltransferase | inhibition, % at 15.6 µM | actives 0.17% (n = 350,000) | AID 651687;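 active = every replicate shows inhibition of at least 40%; inconclusive = mean inhibition at least 40% but some replicate below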;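 also: 0% = neutral control wells and 100% = positive control wells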
GSIS activator: primary screen for activators of insulin secretion dependent on glucose, INS-1E cells, GLuc reporter luminescence; INS-1E GLuc reporter insulin secretion, 2-3 h; activation, % at 16.6 µM; actives 0.61% (n = 370,000); AID 743287;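 active = lowest replicate activation of at least 40%, so every replicate reaches that level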;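 also: 0% = median of neutral control wells and 100% = median of IBMX positive control wells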
Ecoli rRNA inh: inhibits bacterial ribosomal RNA function over humanized ribosomes; actives 1.6% (n = 350,000); E. coli WT GFP vs humanized-ribosome RFP mutants, fluorescence, 24 h; hits give low values; DMSO median 0, no signal -100; GFP signal change (wild-type ribosome), % (no concentration beside the values);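 active = significant combined selectivity score with lowered wild-type GFP, culture density cut under 30%, mutant RFP and density less affected; inactive = any of these conditions unmet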
ERAP1 inh: inhibitors of human ERAP1 aminopeptidase. Q9NZ08. recombinant ERAP1, Leu-AMC fluorescence, 60 min. inhibition, % at 10.7 µM. actives 0.15% (n = 340,000). AID 652197;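 active = mean replicate inhibition of at least 30%, or all replicates individually reaching that 30% level; inactive = mean below 30% and not every replicate reaching it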;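 also: 0% = neutral control wells and 100% = L-leucinethiol positive control wells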
Target sequence (Q9NZ08 whole entry, looked up): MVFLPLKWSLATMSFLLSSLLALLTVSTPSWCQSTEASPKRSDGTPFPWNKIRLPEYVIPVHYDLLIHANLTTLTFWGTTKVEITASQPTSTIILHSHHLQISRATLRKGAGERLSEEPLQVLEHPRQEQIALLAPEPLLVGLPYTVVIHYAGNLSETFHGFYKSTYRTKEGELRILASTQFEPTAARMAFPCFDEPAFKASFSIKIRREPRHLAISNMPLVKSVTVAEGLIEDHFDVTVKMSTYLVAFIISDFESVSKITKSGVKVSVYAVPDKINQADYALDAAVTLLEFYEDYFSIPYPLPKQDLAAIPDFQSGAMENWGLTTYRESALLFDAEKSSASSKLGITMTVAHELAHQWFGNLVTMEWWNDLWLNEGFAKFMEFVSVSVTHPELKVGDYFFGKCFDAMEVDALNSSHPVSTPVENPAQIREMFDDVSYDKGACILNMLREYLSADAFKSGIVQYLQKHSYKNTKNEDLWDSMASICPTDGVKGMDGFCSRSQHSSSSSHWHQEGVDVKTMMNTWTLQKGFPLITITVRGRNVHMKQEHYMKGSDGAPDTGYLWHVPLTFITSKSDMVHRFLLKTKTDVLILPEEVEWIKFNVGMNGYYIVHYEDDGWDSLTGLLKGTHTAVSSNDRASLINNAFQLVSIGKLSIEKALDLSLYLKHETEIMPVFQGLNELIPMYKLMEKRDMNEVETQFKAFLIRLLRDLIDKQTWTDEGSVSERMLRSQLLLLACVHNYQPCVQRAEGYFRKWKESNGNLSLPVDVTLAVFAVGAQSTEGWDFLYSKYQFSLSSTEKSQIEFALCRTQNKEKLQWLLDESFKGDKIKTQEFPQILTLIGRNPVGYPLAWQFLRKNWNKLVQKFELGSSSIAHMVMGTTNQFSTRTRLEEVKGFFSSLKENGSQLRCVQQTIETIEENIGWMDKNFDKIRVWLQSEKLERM
* marks the source's active call; other numbers are inactive results; u = inconclusive; x = not tested or not shown. An excerpt weighted towards active compounds, which were near 3.2% of everything screened.

SMILES	CaV13 FRET inh	DENV2 CPE rescue	PGC1a acetyl inh	GSIS activator	Ecoli rRNA inh	ERAP1 inh
O=C(C[C@@H]1CC[C@@H](NC(=O)Cc2ccccn2)[C@H](CO)O1)NCCc1ccncc1	x	x	1.3	-6.2	4.6	x
CCNC(=O)C[C@H]1CC[C@H]2[C@@H](COC[C@@H](O)CN2Cc2ccc(Cl)c(Cl)c2)O1	x	104.9*	-2.0	0.7	-2.6	3.7
O=C(NN=Cc1c(O)ccc2ccccc12)C1CC1	-7.8	-0.5	9.0	-10.0	-16.8*	4.2
COc1ccc2c3c([nH]c2c1)[C@@H](CO)N(C(=O)Nc1cccc(F)c1)CC31CN(S(=O)(=O)c2ccccc2)C1	x	x	x	9.4	-2.8	x
COc1cc2c(cc1OC)[C@H](C)N(C(=O)NCc1ccccc1)CC2	-3.4	12.3	0.8	54.2*	-7.2	-3.0
C[C@H](CO)N1C[C@H](C)[C@H](CN(C)Cc2ccccc2)Oc2ccc(NS(=O)(=O)c3ccc(Cl)cc3)cc2CC1=O	x	27.7*	x	-15.8	-9.1	0.7
C[C@@H]1CN([C@H](C)CO)C(=O)c2cc(NC(=O)c3ccccc3)ccc2O[C@@H](C)CCCCO[C@@H]1CN(C)C(=O)c1ccccc1	x	x	2.7	-9.3	-3.2	x
CC(C)(C)OC(=O)N[C@H]1C=C[C@@H](CC(=O)OCC(F)(F)F)C1	-7.8	35.7*	x	-0.6	7.9	10.8
CC(=O)Nc1cc(-c2ccc(C(=O)NC3CC3)cc2)cn2c(-c3cccc(C(F)(F)F)c3)cnc12	-4.4	38.3*	1.5	-1.6	4.4	-2.1
CCNc1nc(NCC)nc(C(=O)OCCO)n1	-6.1	28.8*	1.3	16.2	8.7	0.1
O=C(NCCc1ccc(F)cc1)c1cccc(NC(=O)c2ccccc2)c1	-4.7	-3.1	x	-18.1	-22.1*	-3.6
C[C@@H]1CN([C@H](C)CO)C(=O)Cc2cc(NS(=O)(=O)c3cn(C)cn3)ccc2O[C@H]1CN(C)C(=O)Nc1ccc2c(c1)OCO2	x	1.0	3.0	21.4	3.3	-0.9
Cc1ccc(S(=O)(=O)N[C@H]2CC[C@H](CCn3cc(-c4cccnc4)nn3)O[C@H]2CO)cc1	x	-2.5	-2.2	21.4	1.6	-1.8
C[C@@H]1CN([C@@H](C)CO)C(=O)c2cc(NC(=O)CCC(F)(F)F)ccc2O[C@@H]1CN(C)S(=O)(=O)c1ccc(F)cc1	x	u	1.1	-8.0	-1.9	1.1
COc1ccc(CN(C)C[C@@H]2Oc3c(NC(=O)Nc4ccc(C(F)(F)F)cc4)cccc3C(=O)N([C@H](C)CO)C[C@H]2C)cc1	x	4.1	0.9	10.4	-0.4	0.8
CC[C@H]1CC=CC[C@H](C)Oc2ccccc2C(=O)N(C)[C@@H](Cc2ccccc2)C(=O)N1 (mixture of isomers)	x	x	x	-7.9	-23.1	x
COc1ccc(NC(=O)N(C)C[C@@H]2OCCCC[C@H](C)Oc3ccc(NC(=O)c4ccncc4)cc3C(=O)N([C@@H](C)CO)C[C@@H]2C)cc1	x	5.0	-3.4	6.8	-1.2	x
COc1cccc(CNC(=O)[C@H]2CCCN2C(=O)C2CCCN2C(=O)c2ccc(OC)c(F)c2)c1 (stereo partly drawn)	x	27.7*	x	14.1	23.9	1.0
C[C@@H]1CN([C@H](C)CO)C(=O)Cc2cc(NC(=O)Nc3ccc4c(c3)OCO4)ccc2O[C@H]1CN(C)CC1CCCCC1	x	-4.5	-11.2	-3.4	-10.6	2.5
CCOc1ccc(C(CC(=O)O)NC(=O)C23CC4CC(CC(C4)C2)C3)cc1 (stereo not drawn)	-3.5	x	3.0	-1.7	x	x
COc1ccc2c3c([nH]c2c1)[C@H](CO)N(Cc1cccc(F)c1)CC31CN(Cc2ccccn2)C1	x	23.1*	x	-5.2	-4.5	-0.7
O=C(C[C@H]1CC[C@@H]2[C@H](COC[C@@H](O)CN2CCc2ccccc2)O1)NCc1ccc(F)cc1	x	7.9	2.0	5.1	1.0	-0.1
COc1ccccc1-c1ccc(SCc2ccc(F)cc2)nn1	-6.6	0.9	3.5	-16.5	-30.7*	-1.7
COc1ccccc1-c1ccc([C@H]2[C@@H](CO)N3CCCCN(Cc4ccncc4)C[C@@H]23)cc1	x	-9.3	-5.2	-7.9	-0.9	-0.8
O=C(O)c1ccc(NS(=O)(=O)c2ccc3c(c2)OCCO3)cc1	6.8	4.4	2.9	28.7	2.9	-1.3
SMILES	CaV13 FRET inh	DENV2 CPE rescue	PGC1a acetyl inh	GSIS activator	Ecoli rRNA inh	ERAP1 inh
Cn1nc(-c2ccccn2)nc2c(=O)n(C)c(=O)nc1-2	-4.2	-8.3	79.6*	14.5	-22.8	16.3
CC(=O)N(C)C[C@@H]1Oc2ncc(C#CC(C)(C)O)cc2C(=O)N([C@@H](C)CO)C[C@H]1C	x	20.1*	-0.9	45.4	11.8	1.8
CCn1c(SCC(N)=O)nc2sc3c(c2c1=O)CCCC3	x	x	5.8	x	x	x
Cc1ccccc1C(=O)N1CCC(C(=O)N(CC(C)C)c2c(N)n(CC(C)C)c(=O)[nH]c2=O)CC1	-3.0	-11.2	0.9	6.6	2.3	1.3
O=[N+]([O-])c1cc(S(=O)(=O)N2CCCC2)ccc1N/N=C/c1cccs1	-4.6	x	10.4	47.9*	x	x
C/C(N)=C(/C#N)C(=O)CSc1ccccc1F	1.3	5.7	-4.6	19.1	3.8	-3.8
COC(=O)C[C@@H]1C=C[C@H](NC(=O)Cc2ccccn2)[C@@H](CO)O1	-3.3	-3.5	x	63.6*	12.8	-3.4
O=C(NCCCn1cccn1)C1CCC(=O)N(Cc2cccc(C(F)(F)F)c2)C1 (stereo not drawn)	-7.4	3.0	x	-1.6	2.5	8.3
O=C1c2ccccc2C(c2nnnn2-c2ccc3c(c2)OCCO3)N1CCc1ccccc1F (stereo not drawn)	-7.1	-14.5	x	-11.4	-34.2*	x
CCCC#Cc1cnc2c(c1)C(=O)N([C@H](C)CO)C[C@H](C)[C@H](CN(C)C(=O)c1cccnc1)O2	x	u	4.9	20.4	-0.4	-2.1
CCC(C)NC(=O)N1c2ccccc2Sc2ccccc21 (stereo not drawn)	9.8	6.7	x	0.7	-31.4*	0.3
Cc1ccc(Nc2nc(N)c([N+](=O)[O-])c(N3CCOCC3)n2)cc1	-5.6	x	x	55.9*	x	x
Cc1ccc(S(=O)(=O)N(C)C[C@H]2OCCCC[C@@H](C)Oc3ccc(NC(=O)Nc4ccc(C(F)(F)F)cc4)cc3C(=O)N([C@H](C)CO)C[C@@H]2C)cc1	x	66.5*	1.8	1.1	5.1	1.3
CCOc1ccc(C(=O)NCC(c2ccco2)N2CCOCC2)cc1 (stereo not drawn)	-5.3	26.0*	x	2.1	5.2	-1.5
COc1ccc(OC)c(-c2csc(NC(=O)Cc3ccc(OC)c(OC)c3)n2)c1	-2.9	12.2	-8.8	-17.7	-10.4	-1.9
Cn1c(/C(C#N)=C/c2cccc(O)c2)nc2ccccc21	-4.9	-2.1	13.7	5.5	-24.1*	2.1
C[C@H]1CN([C@@H](C)CO)C(=O)c2cc(C#CCc3ccccc3)cnc2O[C@@H]1CN(C)C(=O)C1CC1	x	u	-1.7	72.4*	-0.3	-0.2
Cc1ccc(S(=O)(=O)N(C)C[C@H]2OCCCC[C@H](C)Oc3ccc(NS(=O)(=O)c4c(C)noc4C)cc3C(=O)N([C@@H](C)CO)C[C@@H]2C)cc1	x	42.8*	3.0	-15.2	-2.2	-1.5
